From PubChem BioAssay AID1347426 (Functional Genomics Laboratory (NCATS/FGL), 2020)
The campaign covered roughly 31,000 sequences. About 1,400 (4.5%) were called active.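 Rule for the calls: active = median seed-adjusted z-score above 1 or below -1; inactive = the rest.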 Shown is part of a subset that was picked to be rich in actives.

Assay: Novel Modifiers of Survival Motor Neuron (SMN) Protein: Gene Identification via Genome-wide siRNA Screen;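 note: luminescence tracks full-length SMN protein made from the SMN2 reporter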
Conditions: HEK293T SMN2-luciferase reporter, siRNA knockdown, 72 h; actives lie on both sides
Outline: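 Luciferase signal, proportional to full-length SMN made from an SMN2 cDNA reporter in stable HEK293T cells, was read 72 h after siRNA reverse transfection. Values were expressed as MAD scores after non-targeting-control normalization and log10 conversion; seed analysis flagged off-targets.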
With GAACCUCUAUUGUGGACAATT against TMEM1 the median seed-adjusted z-score was -0.191 (inactive).
In the case of GUGACUCCGUGUAUACUUATT against GCA, the median seed-adjusted z-score is reported as -0.162 (inactive).
For CCAAUUCCAGGUUAACUUUTT against S100A7A, the median seed-adjusted z-score was 0.212 (inactive).
For GCACGGAAUUUGAACAGUATT against SOX17, the median seed-adjusted z-score was -0.46 (inactive).
For CGUGGGUAAUGAUGCGGAATT against TOM1, the median seed-adjusted z-score was 0.774 (inactive).
In the case of GAGUGAAGUAUAAUCCAUATT against TPH1, the median seed-adjusted z-score is reported as -0.055 (inactive).
In the case of GGAGGAAGGUCUCAACGUATT against TCFL5, the median seed-adjusted z-score is reported as 1.52 (active).
For UGCAGCCUCUCCAAACUUATT against SP6, the median seed-adjusted z-score was -0.176 (inactive).
For GAUUACUGGUGCGAUGUUATT against L3MBTL4, the median seed-adjusted z-score was -0.189 (inactive).
For GAGCAACAGUCACCAGAUATT against MAT2A, the median seed-adjusted z-score was -1.9 (active).
With GGUGAGAUGUGGUCUAUAUTT against HES7 the median seed-adjusted z-score was -0.286 (inactive).
For CAUUCUGUGGUGAAACAUUTT against SCLY, the median seed-adjusted z-score was 0.00396 (inactive).
In the case of CCAAGGAGUCGUCUACUUUTT against B3GAT3, the median seed-adjusted z-score is reported as -0.00603 (inactive).
With GACCUGAAUUGUAUCAUCATT against MAPK3 the median seed-adjusted z-score was -0.573 (inactive).
For GUCUCGAUGGAGCAAAGUATT against TCERG1, the median seed-adjusted z-score was 0.415 (inactive).
In the case of GCAUCCGUGGAAAUGGUUATT against ASNS, the median seed-adjusted z-score is reported as -1.1 (active).
For GGAUCCGAGAGUCACCCAATT against LLGL1, the median seed-adjusted z-score was -1.13 (active).
In the case of CCUCAUUGAUAACACUAAATT against GBP2, the median seed-adjusted z-score is reported as -0.263 (inactive).
For CCUGAACAUUGGACCCUGUTT against CPSF1, the median seed-adjusted z-score was 3.29 (active).
With GGAGUGAUGAUAACGAGGATT against LATS1 the median seed-adjusted z-score was 0 (inactive).
With CCUCGAUAUUUUAACCUUUTT against EID2 the median seed-adjusted z-score was -1.04 (active).
In the case of GGACAUUGCUGAUCGCUUUTT against DMC1, the median seed-adjusted z-score is reported as -0.00876 (inactive).
With GCUUAUUAGCCUCCAAUUUTT against ZSCAN5A the median seed-adjusted z-score was 0.31 (inactive).
With GAGUGGACUGUGGAAGAUATT against RCOR1 the median seed-adjusted z-score was -1.13 (active).
With GAGGUACGCUGGUUCUACATT against DDHD1 the median seed-adjusted z-score was 0 (inactive).
With GUUCCGAAGUGGUCUCAUUTT against MINPP1 the median seed-adjusted z-score was -0.0107 (inactive).
With GAACUGUGCUGAUGUGAAATT against PATE1 the median seed-adjusted z-score was 1.21 (active).
For CGAAAGGAAACCUAACGAATT against HIVEP2, the median seed-adjusted z-score was 0.294 (inactive).
With GCAUUACAGUACUUACGUATT against BTAF1 the median seed-adjusted z-score was -1.19 (active).
In the case of CCUAAAGCCUGAAGAAGAATT against TXNDC2, the median seed-adjusted z-score is reported as -1.29 (active).
For CAAAGGCGAUAACAUCUAUTT against UBE2E1, the median seed-adjusted z-score was 0.888 (inactive).
For GGAGGAUCAAUUUAUCAGATT against VDAC2, the median seed-adjusted z-score was 0.648 (inactive).
For CCACCUGUACAGCACGGUATT against TGFB1I1, the median seed-adjusted z-score was 0.887 (inactive).
In the case of CAUGCUCGUGGGUAACAAATT against RAB25, the median seed-adjusted z-score is reported as -0.04 (inactive).
In the case of CAGUACAGGUUGAGUCAAATT against LRRFIP1, the median seed-adjusted z-score is reported as -0.181 (inactive).
With GGGCGAGUAUUAUGACUAUTT against MYO15A the median seed-adjusted z-score was 0.0508 (inactive).
For GGAAGAAACCAUUACAAUATT against SNAPC3, the median seed-adjusted z-score was -1.72 (active).
In the case of GCUCAAGGCAUUCUACAAATT against SLC25A1, the median seed-adjusted z-score is reported as 0.252 (inactive).
In the case of CCGUCUAUAUGGAGUCUUUTT against ROR1, the median seed-adjusted z-score is reported as -0.0044 (inactive).
For GAGCUGACUUUCUGACCAATT against RAB7A, the median seed-adjusted z-score was 0.169 (inactive).
In the case of GCUCCAUCAUCGUUGCAUUTT against SYPL2, the median seed-adjusted z-score is reported as 0.233 (inactive).
In the case of GGAGAAAGGAUCACGCUAATT against KCTD1, the median seed-adjusted z-score is reported as 0 (inactive).
For GCUCAACACUCAUCAAACATT against ZNF774, the median seed-adjusted z-score was -0.0834 (inactive).
For GCAUGGAAGUGUACGAGUATT against THBS3, the median seed-adjusted z-score was 0.429 (inactive).
With GCAUUAGGUUCACUAAAUATT against GPR160 the median seed-adjusted z-score was -0.278 (inactive).
For CCUAUUUGGUGUUAACAUATT against DIRAS1, the median seed-adjusted z-score was -0.751 (inactive).
In the case of GAAUUGGGCUUGUUGAUAUTT against KCNB2, the median seed-adjusted z-score is reported as 1.22 (active).
With GCAAAGCUAUUGCAUUGAATT against HSDL2 the median seed-adjusted z-score was -0.0717 (inactive).
For CGGCCUUGAUAAACUGAAATT against SNAPC3, the median seed-adjusted z-score was -1.72 (active).
With GCAGUUCCAUGGUACACCATT against ASAH1 the median seed-adjusted z-score was 0.421 (inactive).
For GGUCAAAUCAGCAAAGGUUTT against RNF25, the median seed-adjusted z-score was -0.0826 (inactive).
In the case of CAAGACUGCUGAUGAGUUUTT against HSD17B3, the median seed-adjusted z-score is reported as 0.734 (inactive).
In the case of GGAUAUGGUUAAUAGGAGATT against SMC6, the median seed-adjusted z-score is reported as 0.227 (inactive).
For GUUCAAUACUUGAACACGATT against FFAR2, the median seed-adjusted z-score was 0.146 (inactive).
